Shown are actives, neighbours in structure and some others; about 2.2% of the full set was active somewhere.
EWS-Fli inh: blocks EWS/Fli oncoprotein-driven transcription | hit rate 0.67% among 350,000 | A673 NR0B1-luciferase reporter, viability-normalised | inhibition, % at 12.6 µM | AID 651661;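 active = mean inhibition of at least 50% after viability correction, with every replicate also passing that limit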;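 also: firefly luciferase signal divided by Alamar Blue viability fluorescence both relative to DMSO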
LGR2 inh: Drosophila LGR2 receptor signaling inhibition; HEK293 LGR2, CRE-luciferase, bursicon-stimulated, 4 h; inhibition, % at 9.99 µM; hit rate 0.35% among 380,000; AID 720647;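 active = drop in luminescence signal, shown as inhibition above about 50% in the replicate tests, limit read from the data, passing the limit was not always enough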;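 also: agonist challenge used bursicon conditioned medium at about half maximal strength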
EBV LMP1 NFkB: inhibitors of Epstein-Barr LMP1-induced NF-kappaB reporter; LMP1-induced NF-kappaB luciferase reporter cells, luminescence; inhibition, % at 12.5 µM; AID 504558; hit rate 0.69% among 350,000; in the data active = inhibition above about 41%
TRPM1 prom inh: reduces MITF-dependent TRPM1 promoter luciferase signal; SK-MEL-5 TRPM1 promoter luciferase, 24 h; inhibition, % at 12.5 µM; hit rate 0.83% among 330,000; AID 488899;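 active = mean inhibition across replicates of 60% or more, whatever share of single replicates reaches that level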
Shn3 3UTR inh: reduces Shn3 3'UTR luciferase signal in osteoblasts. inhibition, % at 12.5 µM. AID 588674. Clone20 osteoblast Shn3 3'UTR firefly luciferase, 24 h. hit rate 0.52% among 360,000;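 active = mean inhibition of at least 75% with every replicate also reaching 75%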
PAX8 reporter: inhibitors of PAX8 transcriptional activity in RMG-I cells | RMG-I TPO-luciferase reporter, SteadyGlo, 24 h | inhibition, % at 12.6 µM | hit rate 1.2% among 360,000;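 active = mean replicate inhibition at least 60% with every replicate also reaching 60%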;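 also: luciferase light reporting Pax8 driven TPO promoter activity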
Each line names hits and unclear results; the compound was inactive in the other large screens.

COC(=O)C[C@H]1CC[C@@H]2[C@H](COc3ccc(NC(=O)c4ccc(OC)cc4)cc3C(=O)N2C)O1	none (no result: EBV LMP1 NFkB, TRPM1 prom inh, Shn3 3UTR inh)
CCN1C(=O)[C@@H]2[C@@H](c3ccc(-c4ccc(Cl)c(Cl)c4)c(OC)c3)N3CCC[C@@]3(C(=O)OC)[C@@H]2C1=O	PAX8 reporter 70
C=C(C)[C@@H]1CCC2(C(=O)O)CC[C@]3(C)[C@H](CC[C@@H]4[C@@]5(C)CCC(=O)C(C)(C)[C@@H]5CC[C@]43C)[C@@H]12 (stereo partly specified)	EBV LMP1 NFkB 49 (no result: LGR2 inh)
O=C1C=CC2(C=C1)O[C@H](Cc1ccccc1)[C@@H](Cc1ccccc1)O2	LGR2 inh 97.9, EBV LMP1 NFkB 86.8, TRPM1 prom inh 96.7, Shn3 3UTR inh 97.1, PAX8 reporter 121.3
Cc1ccc(S(=O)(=O)N2CCCCC2CCNC(=O)C(=O)NCc2cccnc2)cc1 (stereo unspecified)	none
O=C(C[C@@H]1CC[C@H](NC(=O)C2CC2)[C@H](CO)O1)NCCCN1CCOCC1	none (no result: EBV LMP1 NFkB, TRPM1 prom inh, Shn3 3UTR inh)
Oc1cc(Nc2ccccc2)cc2cccnc12	Shn3 3UTR inh 94, PAX8 reporter 96
Cc1ccc(OCc2nnc(SCc3cc(=O)[nH]c4ccccc34)n2-c2ccccc2)cc1	none
O=C(NCCC1CCCCN1S(=O)(=O)c1ccc(F)cc1)C(=O)NCc1ccncc1 (stereo unspecified)	PAX8 reporter 68.7
COC(=O)Cc1ccc(NC(=O)c2ccc(C(C)(C)C)cc2)cc1	EBV LMP1 NFkB 48.4 (no result: EWS-Fli inh, LGR2 inh, PAX8 reporter)
C[C@H](CO)N1C[C@H](C)[C@H](CN(C)Cc2ccc(C(F)(F)F)cc2)Oc2ccc(NC(=O)NC3CCCCC3)cc2C1=O	none (no result: EBV LMP1 NFkB, TRPM1 prom inh, Shn3 3UTR inh, PAX8 reporter)
CCC(=O)Nc1sc(Cc2ccc3c(c2)OCO3)c(C)c1C(N)=O	none
COc1ccc(OC)c2sc(N3CCc4ccccc4C3)nc12	none
CC(=O)Nc1ccc2c(c1)C(=O)N(C)[C@@H]1CC[C@@H](CC(=O)NCc3ccc(F)cc3)O[C@H]1CO2	none (no result: EBV LMP1 NFkB, TRPM1 prom inh, Shn3 3UTR inh)
N#C[C@@H]1[C@@H](c2ccccc2C2=CCCCC2)[C@@H](CO)N1C(=O)CN1CCOCC1	none (no result: EBV LMP1 NFkB, TRPM1 prom inh, Shn3 3UTR inh)
CN1c2ccc(-c3ccccc3F)cc2[C@@H]2[C@@H](CCN2S(=O)(=O)c2ccccc2)[C@@H]1CO	none (no result: EBV LMP1 NFkB, TRPM1 prom inh, Shn3 3UTR inh)
C=C1C(=O)[C@]23C[C@H]1CC[C@H]2[C@]1(C)[C@@H](OC(C)=O)CC[C@@](C)(C(=O)O)[C@H]1C[C@@H]3OC(C)=O	PAX8 reporter 86 (no result: EBV LMP1 NFkB, TRPM1 prom inh)
Cc1cccc(NC(=O)CSc2nc3ccccc3c(=O)n2C)c1C	Shn3 3UTR inh 87 (no result: TRPM1 prom inh)
CN(C)S(=O)(=O)c1ccc(Cl)c(C(=O)NCC2CCCCC2)c1	none
COc1ccc(NC(=O)N(C)C[C@H]2Oc3ccc(NC(=O)NC(C)C)cc3C(=O)N([C@@H](C)CO)C[C@@H]2C)cc1	none (no result: EBV LMP1 NFkB, TRPM1 prom inh, Shn3 3UTR inh)
O=C(C[C@H]1C[C@H](C(=O)N2CCCCC2)[C@@]2(CCc3ccccc3)c3[nH]c4ccc(Cl)cc4c3CCN2C1=O)NCc1ccco1	PAX8 reporter 73
CCCCCCNC(=O)O[C@H]1Cn2c(=O)ccc(=O)n2[C@@H]2CN(S(=O)(=O)c3ccc(C)cc3)C[C@]12O	EWS-Fli inh 70.5, Shn3 3UTR inh 91.0, PAX8 reporter 76.6 (no result: TRPM1 prom inh)
O=C(Nc1nc2ccccc2s1)c1ccccc1	none
Cc1ccc(CNC(=O)C(=O)NCCC2CCCCN2S(=O)(=O)c2ccc(C)cc2)cc1 (stereo unspecified)	none
CS(=O)(=O)c1ccc(C(=O)OCC(=O)NC(=O)C2CCCCC2)cc1[N+](=O)[O-]	LGR2 inh 59.8, TRPM1 prom inh 66.5
NS(=O)(=O)c1ccc(N/N=C/c2cn(-c3ccccc3)nc2-c2ccccc2)c([N+](=O)[O-])c1	TRPM1 prom inh 77 (no result: Shn3 3UTR inh)
O=C(Nc1ccncc1)C1COc2ccccc2O1 (stereo unspecified)	none (no result: EWS-Fli inh, LGR2 inh, PAX8 reporter)
COc1ccc(N2C(=O)CC(Cc3ccccc3)C2=O)cc1 (stereo unspecified)	none (no result: EWS-Fli inh, LGR2 inh)
C/C=C/c1ccc([C@@H]2[C@H](CO)N(C(=O)c3ccccc3)C23CN(C(C)=O)C3)cc1	none (no result: EBV LMP1 NFkB, TRPM1 prom inh, Shn3 3UTR inh, PAX8 reporter)
Cc1cc(C(=O)CSc2nnc(-c3ccccc3)n2-c2ccccc2)c(C)n1-c1ncn[nH]1	none (no result: EWS-Fli inh, LGR2 inh)
O=C(c1ccc(F)cc1)N1CC(=O)N2[C@H](C1)[C@H](c1ccc(/C=C/c3ccccc3)cc1)[C@@H]2CO	PAX8 reporter 69 (no result: EBV LMP1 NFkB, TRPM1 prom inh, Shn3 3UTR inh)
CSC(=S)NCc1cccnc1	PAX8 reporter 64.3
